Experimental data: publication PMC4336329 (PLoS ONE, 2015)
Hit rate of the full screen: of about 310,000 compounds, about 14,000 (4.5%) showed an effect of 50% or more. The effect is printed as a negative number. The list comes from a sample in which strong results are over-represented; it also holds similar structures and randomly drawn compounds.

Target: human ether-à-go-go-related gene (hERG) potassium channel (human, UniProt Q12809)
Assay: primary screen, population patch clamp on CHO cells stably expressing hERG; higher = less effect of the substance
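Note: peak tail current of the secondary pulse compared with the same well before compound.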

Sequence of human ether-à-go-go-related gene (hERG) potassium channel (Q12809 whole entry, looked up): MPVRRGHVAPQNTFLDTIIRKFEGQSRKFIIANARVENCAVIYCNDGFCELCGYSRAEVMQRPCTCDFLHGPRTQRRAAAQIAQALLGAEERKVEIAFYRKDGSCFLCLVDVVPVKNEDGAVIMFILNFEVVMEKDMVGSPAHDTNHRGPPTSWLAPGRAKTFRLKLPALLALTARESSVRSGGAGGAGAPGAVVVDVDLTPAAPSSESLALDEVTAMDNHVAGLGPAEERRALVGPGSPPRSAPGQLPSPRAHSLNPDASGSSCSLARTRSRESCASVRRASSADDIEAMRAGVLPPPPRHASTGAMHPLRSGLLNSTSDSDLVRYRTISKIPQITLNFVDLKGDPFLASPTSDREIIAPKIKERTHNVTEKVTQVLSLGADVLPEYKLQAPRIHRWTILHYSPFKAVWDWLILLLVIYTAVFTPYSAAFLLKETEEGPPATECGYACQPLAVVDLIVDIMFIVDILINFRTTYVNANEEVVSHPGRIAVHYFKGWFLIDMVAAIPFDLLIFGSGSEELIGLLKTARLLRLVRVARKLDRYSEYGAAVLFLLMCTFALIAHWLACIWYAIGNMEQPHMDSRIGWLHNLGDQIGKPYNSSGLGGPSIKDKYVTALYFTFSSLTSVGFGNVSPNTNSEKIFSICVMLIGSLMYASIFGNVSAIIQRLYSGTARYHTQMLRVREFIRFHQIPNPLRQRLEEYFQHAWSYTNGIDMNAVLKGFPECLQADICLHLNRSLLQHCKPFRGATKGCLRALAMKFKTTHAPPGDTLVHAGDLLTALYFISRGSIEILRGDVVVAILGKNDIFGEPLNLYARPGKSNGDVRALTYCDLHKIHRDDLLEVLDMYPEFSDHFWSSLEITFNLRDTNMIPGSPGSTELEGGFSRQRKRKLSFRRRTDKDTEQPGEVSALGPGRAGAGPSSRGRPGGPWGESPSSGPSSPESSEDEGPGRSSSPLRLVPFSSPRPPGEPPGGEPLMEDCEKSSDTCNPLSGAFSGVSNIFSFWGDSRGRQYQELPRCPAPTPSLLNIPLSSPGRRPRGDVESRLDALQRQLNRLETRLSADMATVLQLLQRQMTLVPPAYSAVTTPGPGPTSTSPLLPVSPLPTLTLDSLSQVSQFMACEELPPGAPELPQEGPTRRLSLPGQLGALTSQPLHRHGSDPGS

SMILES	hERG current change (%, negative = inhibition) at 10uM [%]
CN(C)c1cc[n+](CC(O)C[n+]2ccc(N(C)C)cc2)cc1.[O-][Cl+3]([O-])([O-])[O-]	15.9
O=C(NC1CCCN(Cc2ccc(Cl)cc2)C1)c1c(F)cccc1F (stereo not shown)	-15.7
CCOC(=O)c1c(C)n(C)c2cc(Br)c(O)c(O)c12	8.12
CCn1c(NCc2cc(OC)c(OC)c(OC)c2)nc2ccccc21.Cl	-25.3
COc1cccc(CC2(CO)CCCN(Cc3cn[nH]c3C3CCCCC3)C2)c1 (stereo not shown)	-45.1
Cc1ccc(C)c(N(C(=O)CCC(=O)Nc2cc(C)on2)C(C(=O)NC2CCCC2)c2ccco2)c1 (stereo not shown)	10.2
CCOc1ccc(NS(=O)(=O)c2ccc(C(=O)N3CCC3)cc2)cc1	-4.09
CCn1c(SCC(=O)N/N=C/C(C)=C\c2ccco2)nnc1-c1ccccc1	-39
COc1ccc2oc(C(=O)OCC(=O)N3CCC(C)CC3)c(C)c2c1	-0.112
Cc1ccc(C(=O)N2CCN(c3ccc([N+](=O)[O-])c(NCc4cccnc4)c3)CC2)cc1	-59.4
CC(NC(=O)C1CCN(C(=O)c2ccc(F)cc2)CC1)c1ccc(-n2ccnc2)cc1 (stereo not shown)	-64.7
CC(O)C[NH+]=c1cc(-c2ccccc2)oc2ccc(Cl)cc12.F[B-](F)(F)F (stereo not shown)	-69.4
Cc1ccc(NC(=O)c2cccc(N3C(=O)C4C5C=CC(C5)C4C3=O)c2)cc1C (stereo not shown)	-7.07
CC(C)Cn1c(N)c(C(=O)COC(=O)CCc2nc3ccccc3c(=O)[nH]2)c(=O)n(C)c1=O	-36
CN1CCCN(C(=O)COc2ccc(F)cc2F)CC1	-3.55
O=C(NCc1ccc(Cl)cc1)c1ccc(NC(=O)C2CCCO2)cc1 (stereo not shown)	13.2
CCOC(=O)CSc1nc2sc3c(c2c(=O)n1-c1ccc(OCC)cc1)CCN(C)C3	-53.9
Cc1c(-c2ccccc2)cn2c1-c1ccc(C)n1CC2	-0.42
CCN(CC)C(=O)c1cn(-c2ccccc2)nc1-c1ccc2c(c1)OCCO2	-3.56
O=C(Cc1ccc(NC2=NC3CS(=O)(=O)CC3S2)cc1)NCCc1ccccc1 (stereo not shown)	6.22
O=C(N/N=C/c1cccnc1)c1ccc(NC(=O)c2cccc(Cl)c2)cc1	15.3
COc1ccc(S(=O)(=O)N2CCCCCC2)cc1C(=O)N(C)CCOc1ccc(Cl)cc1	-47.7

SMILES	hERG current change (%, negative = inhibition) at 10uM [%]
CCc1cccc(C)c1NC(=O)CSc1nc2ccc(N3C(=O)c4ccccc4C3=O)cc2s1	4.44
COc1ccc(OCCOCCN2CCOCC2)cc1	5.25
COCc1ccc(C(=O)N(C)CC2CCCN(CCc3ccc(OC)cc3)C2)o1 (stereo not shown)	-69.5
Cc1csc(NC(=O)CSc2nncn2C)n1	19
CC1(C)Cc2c(sc3c2C(=O)N(c2ccccc2)C2=NCCCN23)CO1	3.7
O=C(O)Cn1c(=O)c2c3c(sc2n(Cc2ccccc2)c1=O)CCCC3	16.6
CCOC(=O)Nc1nnc(Cc2ccc(Cl)c(Cl)c2)s1	5.09
Cc1c(NC(=O)COC(=O)c2cc3c4ccccc4n(C)c3s2)c(=O)n(-c2ccccc2)n1C	-11.8
COc1ccc(CCNC(=O)/C(C#N)=C/c2ccc(OCC(=O)NCC3CCCO3)cc2)cc1OC (stereo not shown)	11.7
COc1ccc(N2CCC(N3CCN(C)C(CCO)C3)CC2)cc1 (stereo not shown)	10.2
c1ccc(CCn2nnnc2C(c2cccnc2)N2CCN(c3nc4ccccc4s3)CC2)cc1 (stereo not shown)	-58.7
Cc1ccc(C)c(NC(=S)N2CCC(NC(=O)c3cccc(F)c3)CC2)c1	1.08
CC1(C)SC(=S)N(NC(=O)Nc2ccccc2)C1N(O)C(=O)Nc1ccccc1 (stereo not shown)	12.7
O=C(Nc1ccc(F)cc1F)N1CCCN(c2ccc([N+](=O)[O-])cn2)CC1	-50.2
Cc1cccc(-n2c(-c3ccccc3)c[nH]c2=S)c1C	14.6
COc1cc2c(cc1NC(=O)CN1CCN(S(=O)(=O)c3ccccc3F)CC1)oc1ccccc12	10.1
CSc1ccc(CN2CCCC(CO)(Cc3ccccc3)C2)cc1 (stereo not shown)	-60.7
CC1=NN(C(=O)c2ccc(Cl)cc2)C(O)(c2ccccc2)C1 (stereo not shown)	22
CCOc1ccccc1C(=O)Nc1cc(C(=O)NCC(C)C)ccc1Cl	12
N#CC(C#N)=NNc1ccc([N+](=O)[O-])cc1	-2.55
Cc1ccc(S(=O)(=O)N/N=c2\oc3ccccc3cc2C(=O)Nc2cccc(C)c2)cc1	-68.1
